# Screening results from PubChem.
# Compounds with a hit are over-represented: about 3.5% of the library has one in this group of screens.
# MITF inh = human MITF inhibition, primary screen; inhibition, % at 2.6 µM; 650,000 compounds, 0.91% hits; O75030; AlphaScreen MITF homodimerization, bead proximity signal; in the data active = inhibition above about 50%
# FBW7 act = activators of human E3 ligase FBW7 | AlphaScreen FBW7–phospho-cyclin E peptide binding, activator screen | normalized activity (activation), % at 26.1 µM | 650,000 compounds, 0.13% hits; in the data active = normalized activity above about 1.9%;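 note: purified mutant Fbw7 with reduced substrate affinity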
# TEAD-YAP block = TEAD-YAP interaction inhibition; HEK-TIYL cells, TEAD-Gal4/YAP UAS-luciferase luminescence; inhibition, % at 9.12 µM; 640,000 compounds, 1.4% hits; in the data active = inhibition above about 32%
# GPR151 ag = human GPR151 activation | AID 1508602 | PathHunter beta-arrestin GPR151 cells, luminescence | 650,000 compounds, 1% hits | activation, % at 11.2 µM | Q8TDV0; in the data active = activation above about 4.9%
# Target sequence (Q8TDV0 whole entry, looked up): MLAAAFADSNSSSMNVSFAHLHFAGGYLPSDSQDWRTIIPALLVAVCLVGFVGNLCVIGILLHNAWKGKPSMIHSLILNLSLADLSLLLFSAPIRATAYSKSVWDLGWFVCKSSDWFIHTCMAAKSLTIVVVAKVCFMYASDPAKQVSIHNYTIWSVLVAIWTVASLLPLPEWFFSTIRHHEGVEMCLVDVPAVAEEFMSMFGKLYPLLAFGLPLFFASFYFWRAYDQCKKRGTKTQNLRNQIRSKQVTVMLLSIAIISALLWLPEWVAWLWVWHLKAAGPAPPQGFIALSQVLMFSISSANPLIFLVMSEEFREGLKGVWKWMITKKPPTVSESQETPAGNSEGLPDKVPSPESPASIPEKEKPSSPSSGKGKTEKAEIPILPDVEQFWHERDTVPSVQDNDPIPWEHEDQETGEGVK
# Hits are given with their value; i = inactive; nt = no result shown.
SMILES,MITF inh,FBW7 act,TEAD-YAP block,GPR151 ag
COc1ccccc1C1CC(=O)c2c(ccc3ccccc23)N1 (configuration not stated),i,i,61.2,i
CCOc1ccc(-c2nc3cc(N)ccc3o2)cc1,i,i,76,i
CC1(C)c2ssc(=S)c2-c2ccccc2N1C(=O)C1CC1,i,i,i,i
COCCn1nnnc1C(c1ccccc1F)N1CCN(C2CCCC2)CC1 (configuration not stated),i,i,i,i
CNC(=O)c1ccccc1Nc1cc(Nc2ccc(N3CCOCC3)cc2F)ncc1C(F)(F)F,i,i,67,i
CC(C)=CCN1CCN(Cc2cccc(OCCO)c2)CC1CCO (configuration not stated),i,i,i,i
COCC[n+]1c(C)cc(/C=C2\Sc3ccccc3N2C)cc1C,i,i,76,i
O=C(Nc1cccc(O)c1)c1c(O)c2c([nH]c1=O)CCCC2,i,i,56,i
O=C(/C=C/c1ccc(F)cc1)N1CCc2ccccc21,i,i,56,i
O=c1[nH]c(N2CCCCC2)nc2c1CCN(CC1CCC=CO1)C2 (configuration not stated),i,i,i,i
COc1cc(C2C3=C(CCCC3=O)Nc3ccc4ncccc4c32)ccc1OC(C)=O (configuration not stated),i,i,54,i
C/C(=N/Nc1nc(-c2ccccc2)cs1)C(C)(C)C,i,i,60.9,i
CC(C)n1cnc2c(NCCc3ccc(O)cc3)nc(-c3ccc(C(N)=O)cc3)nc21,i,i,52,i
Cc1cc(Nc2ccc(Oc3ccccc3)cc2)nc(Nc2cccnc2)n1,i,i,i,i
CCCNC(=O)Cn1cnc2sc(C(=O)Nc3cccc(NC(C)=O)c3)c(C)c2c1=O,i,i,i,i
O=C(OCC(=O)C12CC3CC(CC(C3)C1)C2)C1COc2ccccc2O1 (configuration not stated),i,i,i,i
O=[N+]([O-])c1ccc2ncnc(N3CCN(Cc4ccccc4)CC3)c2c1,i,i,i,i
CCOC(=O)N1CCN(C(=O)c2cc(-c3ccncc3)nc3ccccc23)CC1,i,i,52,i
CN(C)C(=O)c1nc2ccc(Cl)cn2c1CNCc1ccc2c(c1)n(C)c(=O)n2C,i,i,i,i
COc1ccc(C(=O)Nc2sc3c(c2C#N)CCC3)cc1,i,i,37,i
O=C1c2ccccc2C(=O)c2cc(S(=O)(=O)O)c(O)cc21,64,i,i,i
COC(=O)c1ccc(NC(=O)CSc2ncn[nH]2)cc1,i,2.4,i,i
O=C(Nc1ccc(Oc2cccnc2)cc1)C1CCN(Cc2cc3ccccc3o2)CC1,i,i,44,i
CC(C)(C)c1ccc(C(=O)Nc2nnc(SCC(=O)O)s2)cc1,i,i,71,i
CC(=O)c1cccc(NC(=O)CN(c2ccccc2)S(C)(=O)=O)c1,i,1.9,i,i
SMILES,MITF inh,FBW7 act,TEAD-YAP block,GPR151 ag
COc1ccc(NC(=O)Cn2c(=S)[nH]c3c([nH]c4ccc(OC)cc43)c2=O)cc1,i,i,i,i
CCCOCCOC(=O)c1[nH]c2c(c1C)C(=O)CC(c1cccs1)C2 (configuration not stated),i,i,56,i
Cc1cccc(-n2nc3c(c2NC(=O)COc2ccc(Cl)cc2Cl)CS(=O)(=O)C3)c1C,i,i,i,i
CS(=O)(=O)NC1c2cccc3cccc(c23)C1Nc1ccc(Br)cc1 (configuration not stated),i,i,i,i
O=C(Nc1cccc(O)c1)c1scc2c1CCCC2,i,i,79,i
CCN1C(=O)C(=Cc2ccc(-c3ccc(C(C)=O)cc3)o2)C(=O)N(CC)C1=S,78,i,i,i
Cc1ccc(C(=O)Nc2nnc(SCC(=O)Nc3ccc(F)c([N+](=O)[O-])c3)s2)cc1,i,i,82.9,i
O=C(NCc1ccccc1)C(c1ccccc1)N(Cc1cccs1)C(=O)c1cnccn1 (configuration not stated),i,i,34.2,i
COc1ccc(CCNc2nc(-c3cccs3)ncc2C)cc1,i,i,44,i
O=C(c1ccccc1[N+](=O)[O-])N1CC2C3C=CC(C3)C2C1 (configuration not stated),i,i,i,i
Cc1ccc(NC(=O)Cn2nnc(-c3nc(-c4ccccc4)no3)c2N)c(C)c1,i,i,i,i
Cc1cc(C)nc(SCC(=O)Nc2ccccc2Br)n1,i,i,i,i
CC(C)(C)n1nnnc1C(c1ccccc1)N1CCc2ccccc2C1 (configuration not stated),i,i,i,i
COC(=O)c1cc(Nc2cc(OC)cc(OC)c2)c2cc(C)ccc2n1,i,i,41,i
COc1ccccc1OCCN1CCN(c2ccccc2)CC1,i,i,i,i
Cc1ccccc1-n1ncc(C(C)NC(=O)CCc2cnn(C)c2)c1C (configuration not stated),i,i,i,i
COCCNC(=O)/C(C#N)=C/c1cc(C)n(-c2ccccc2)c1C,i,i,65,i
COc1ccc(C(=O)N=c2nc3ccccn3s2)cc1,i,i,69.9,i
Cc1ccc(NC(=O)c2cnc(SCC(=O)N3CCCC3)n(C)c2=O)cc1,i,i,i,i
Fc1ccccc1-c1cc(NCCCN2CCOCC2)nc(-c2ccccn2)n1,i,i,37,i
Oc1ccc(Br)c(C(Nc2ccccn2)c2ccc3cccnc3c2O)c1 (configuration not stated),i,i,84.5,i
CCCCN1C(=O)C(=O)c2cc(Br)ccc21,i,i,41,i
CCOc1nc(Nc2ccc(Cl)cc2)nc(NC2CCCC2)n1,i,i,i,i
O=C(Nc1cnc2ccccc2c1)c1cccc(F)c1,i,i,36,i
COc1cccc2sc(Nc3nnc(-c4ccccc4)o3)nc12,i,i,i,i
SMILES,MITF inh,FBW7 act,TEAD-YAP block,GPR151 ag
Cc1cc(-c2ccc(N=Nc3ccc4c(S(=O)(=O)O)cc(S(=O)(=O)O)c(N)c4c3O)c(C)c2)ccc1N=Nc1ccc2c(S(=O)(=O)O)cc(S(=O)(=O)O)c(N)c2c1O,78,i,nt,i
O=C1NC(=O)N(c2ccc(F)cc2)C(=O)/C1=C\c1ccc(SCc2ccco2)o1,86.7,i,i,i
CNC(=O)c1ccccc1Nc1cc(Nc2ccc(C(=O)NC[C@H](O)C(=O)N(C)C)cc2OC)ncc1C(F)(F)F,i,i,i,i
CCOc1cc(C2Nc3ccc(C(=O)c4ccccc4)cc3NC3=C2C(=O)CC(C)(C)C3)ccc1O (configuration not stated),i,i,45,i
Cc1nc2ccccn2c1-c1csc(Nc2ccc(N)cc2)n1,i,i,54,i
Cc1ccc(-n2c(N)c(C(=O)O)c3nc4ccccc4nc32)cc1C,i,i,i,i
COc1ccc(-c2cc(=O)c3ccc(O)cc3o2)cc1,i,i,56,i
Nc1c(-c2ccccc2)cnc2c(-c3ccc(Cl)cc3)cnn12,i,i,i,i
O=C1NC(=Nc2ccc(O)cc2)S/C1=C\c1ccc(F)cc1,i,i,32,i
NS(=O)(=O)c1ccc(CCNC(=O)c2ccc(C#CC3(O)CCCCC3)cc2)cc1,i,i,44.7,i
CC(=O)N/N=C/c1c(C)[nH]n(-c2ccccc2)c1=O,i,i,i,i
Cc1cc(C(=O)N/N=C/c2cccc([N+](=O)[O-])c2)c2ccccc2n1,i,i,i,i
Cc1ccc2ccc(C(Nc3ccccn3)c3cccnc3)c(O)c2n1 (configuration not stated),i,i,i,i
